Compound activity (PubChem BioAssay)
Hits are enriched below; roughly 1.8% of the tested compounds scored in any of these assays.
Vc quorum ag = induces V. cholerae light production without autoinducers; V. cholerae BH1578 lux reporter, luminescence, 6 h; activation, % at 18.7 µM; hit rate 0.16% among 350,000; in the data active means activation mostly above about 9.7%, no sharp cut-off
VHR inh abs = blocks human VHR1 dual specificity phosphatase; hit rate 0.52% among 290,000; P51452; recombinant VHR phosphatase, pNPP absorbance; inhibition, % at 13.3 µM; in the data active means inhibition above about 50%
Target sequence (P51452 whole entry, looked up): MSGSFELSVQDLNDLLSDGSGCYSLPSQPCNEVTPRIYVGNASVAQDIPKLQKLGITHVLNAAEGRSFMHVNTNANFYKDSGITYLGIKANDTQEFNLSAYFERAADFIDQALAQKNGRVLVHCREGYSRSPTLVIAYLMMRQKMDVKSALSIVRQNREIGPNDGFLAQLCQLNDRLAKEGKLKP
MazF activator = increases E. coli MazEF RNase cleavage of RNA; hit rate 0.32% among 350,000; FAM/BHQ RNA-DNA oligo cleavage fluorescence, 5 h; activation, % at 20 µM; P0AE70; in the data active means activation above about 50%
Target sequence (P0AE70 whole entry, looked up): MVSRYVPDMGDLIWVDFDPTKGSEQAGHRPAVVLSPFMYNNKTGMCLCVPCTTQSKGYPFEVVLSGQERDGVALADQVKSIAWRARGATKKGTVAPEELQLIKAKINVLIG
Y pestis TopoI = inhibitors of Yersinia pestis topoisomerase I; activity, % at 10 µM; Y. pestis Topo-I cleavage product accumulation, plate reader; hit rate 0.064% among 360,000; in the data active means activity above about 50%, passing the limit was not always enough
PrPC TRFRET = cell surface PrPC inhibition, primary TR-FRET screen; P04156; hit rate 0.43% among 370,000; inhibition, % at 13.8 µM; TR-FRET read-out; in the data active means inhibition above about 24%; further: 0% = median of the test wells and 100% = reference compound wells
CCHFV vOTU inh = CCHFV vOTU protease inhibition | hit rate 0.55% among 370,000 | Pep-AMC fluorescence | inhibition, % at 11.5 µM | AID 651958; in the data active means inhibition above about 30%; further: 0% = vehicle wells with enzyme and 100% = no enzyme wells
* = called active by the depositor; i = inactive; . = no result shown; + = active, no number.

SMILES	Vc quorum ag	VHR inh abs	MazF activator	Y pestis TopoI	PrPC TRFRET	CCHFV vOTU inh
CCOC(=O)c1c(NC(C)=O)sc2c1CCC(C=NCCCN(CC)CC)=C2Sc1ccccc1	20*	.	15	14	.	.
CCc1ccc(N(CC(=O)NC(C)(C)C)C(=O)CCC(=O)Nc2ccccn2)cc1	i	19	-2	16	8	8
COc1ccc(NC(=O)c2cc(-c3ccco3)on2)cc1OC	0	53*	5	-1	3	15
COc1cc(OC)c(OC)cc1/C=C1/C(=O)NC(=O)N(Cc2ccccc2)C1=O	-1	20	-15	-9	1	0
CC(C)COC(=O)C(C)Nc1n[nH]c(=S)[nH]c1=O (centres undefined)	+	22	-6	1	5	3
CC(C)C[C@H](NC1(C(=O)NCCc2c[nH]c3ccccc23)CCC1)C(=O)NCCCc1ccccc1	.	.	.	.	9	.
O=C(COc1cccc2c1CCN(Cc1ccccc1F)C2=O)N1CCOCC1	.	29	.	.	.	.
CCN(Cc1ccccc1)C(=O)c1oc2ccc(C)cc2c1C	-1	-5	-6	53*	8	28
Cc1ccc(CNC(=O)c2ccccc2SCC(=O)NCC2CCCCC2)cc1	i	54*	5	35	4	7
Cc1cccn2c(=O)c3cc(C(=O)NCc4ccco4)c(=N)n(CCc4ccccc4)c3nc12	i	11	54*	1	-16	-145
CN(C)CCOC(=O)C12CC3(C)CC(C)(CC(C)(C3)C1)C2	i	52*	-13	-13	-5	-8
Cc1cc(N2C(=O)C(O)=C(C(=O)c3cc4ccccc4o3)C2c2ccc([N+](=O)[O-])cc2)no1 (centres undefined)	i	-18	9	6	2	13
O=c1c(O)c(-c2ccc(O)c(O)c2)oc2cc(O)ccc12	0	.	58*	-17	-10	-14
COc1ccc(Cn2c3ccc(OC)cc3c3nc4ccccc4nc32)cc1	-2	10	65*	7	-7	-3
O=c1oc2ccccc2n1Cc1ccccc1	i	-13	-2	7	1	24
CS(=O)(=O)N1N=C(c2ccccc2)CC1c1ccc2c(c1)OCO2 (centres undefined)	0	-5	236*	3	1	-12
Cc1ccc(Cl)cc1NC(=O)CNC(=O)N1CC(=O)Nc2ccccc21	-3	57*	1	-3	-5	14
Cc1cccc(NC(=O)/C=C/c2ccc([N+](=O)[O-])s2)c1	0	43	10	-17	-5	0
N=c1c(S(=O)(=O)c2ccc(Cl)cc2)cc2c(=O)n3ccccc3nc2n1CCc1ccccc1	0	43	.	12	-7	5
CNc1ncnc2sc(-c3ccccc3)cc12	1	52*	4	4	-9	5
O=C(CCc1ccccc1)Nc1ncn[nH]1	1	53*	6	6	8	-3
Cc1cccc(/C=N/NC(=O)c2cc(Br)ccc2OCc2ccccc2)n1	0	18	125*	14	-9	9
COc1ccc(S[C@]2(C(=O)N3CCN(c4ncccn4)CC3)CC(=O)N(S(=O)(=O)c3ccc(F)cc3)[C@@H]2c2ccc(OC)cc2)cc1	.	.	.	.	5	-2
CC(=O)Nc1ccc(NC(=O)c2nc(S(=O)(=O)Cc3cccc(C)c3)ncc2Cl)cc1	3	-12	15	-4	71*	9
CSc1ccc(NC(=O)N2CCC(C(=O)c3ccc(F)cc3)CC2)cc1	0	17	4	-8	14	13
SMILES	Vc quorum ag	VHR inh abs	MazF activator	Y pestis TopoI	PrPC TRFRET	CCHFV vOTU inh
CCn1c(=O)n(CC)c2cc(N3CCCC3)c(NC(=O)c3c(F)cccc3F)cc21	i	57*	-24	4	-1	3
CCCCC(NC(=O)CCc1c(C)c2cc3c4c(oc3c(C)c2oc1=O)CCCC4)C(=O)O (centres undefined)	-1	58*	4	11	-1	-18
COc1cc(N)c(C(O)c2nccc3cc(OC)c(OC)cc23)cc1OC (centres undefined)	i	23	-15	-15	-8	5
Cc1ccc2cc(C#N)c(N3CCN(C(=O)c4cccs4)CC3)nc2c1	0	51*	8	16	10	1
CC(=O)Nc1ccc2c(O)cc(S(=O)(=O)O)cc2c1	-2	.	-34	4	-8	12
Cc1ccc2nc(SCC(=O)Nc3cccc(Cl)c3)nc(=O)n2c1	i	.	-2	8	7	2
Cc1c2ccccc2nc2c(F)c(NCCO)c(F)c(F)c12	-1	-9	63*	-5	-10	14
CCC(=O)NCCn1c(C)cc2ccccc21	0	2	-9	15	.	.
CC(C)CN(C(=O)COC(=O)c1cc2ccccc2cc1O)c1c(N)n(Cc2ccccc2)c(=O)[nH]c1=O	-1	.	-29	80*	-1	9
CCOc1ccc(C(CN2CCOCC2)C(C)=O)cc1OC (centres undefined)	.	.	.	.	9	11
CCCCC(=O)N1CCC(NS(=O)(=O)c2ccc3c(c2)CCN3C(C)=O)CC1	.	.	.	.	4	12
O=C(Oc1cccc(OC(=O)c2ccco2)c1)c1ccco1	0	56*	7	2	-6	7
O=C(CN(CCc1ccccc1)S(=O)(=O)c1ccccc1)N1CCOCC1	.	.	.	.	12	-3
CCC(C)N1C(=O)/C(=C/c2c(NCCCOC(C)C)nc3c(C)cccn3c2=O)SC1=S (centres undefined)	0	20	-276	5	8	-5
Cc1cc(O)c(C=Nc2ccc(N3CCOCC3)cc2)c(C)c1Cl	-1	83	261*	-10	-16	-11
O=C1N=C2SCCN2/C1=C\c1ccc(Cl)cc1	i	56*	-9	3	-1	3
CC(C)(C)OC(=O)NCc1ccc(NC(=O)c2nc[nH]c2C(=O)NCCNC(=O)c2[nH]cnc2C(=O)Nc2ccc(CNC(=O)OC(C)(C)C)cc2)cc1	i	.	-128	79*	.	.
O=C(Sc1cccc2cccnc12)c1ccc(F)cc1	.	14	.	.	28*	0
COc1cccc(S(=O)(=O)NCc2ccc(C(=O)N3CCN(C)CC3)cc2)c1	-1	29	2	-3	2	6
Cc1ccc(Cn2cccc(-c3nc4ccccc4s3)c2=O)cc1	-1	25	74*	-6	-5	-77
Cc1cc(C)c(SSc2nnnn2-c2ccccc2)c(C)c1	-4	.	-12	2	3	4
COC(=O)C1CN(Cc2ccc(OC)cc2)CCS(=O)(=O)N1Cc1ccccc1 (centres undefined)	.	.	.	.	3	8
CCOc1ccc2nc(N3CCCC(C(=O)NC4CCCC4)C3)sc2c1 (centres undefined)	-3	53*	4	9	3	6
O=C(COC(=O)[C@H](Cc1ccccc1)NC(=O)c1ccco1)Nc1ccccc1OC(F)F	i	.	-2	21	-8	2
CC(C)C(NS(=O)(=O)c1cccc2nsnc12)C(=O)NC1CCCCC1 (centres undefined)	0	-10	8	-5	-22	0
